Calls of active or inactive are those of the source. Rule for the calls: active = hit-call score of the fitted dose curve at least 0.9, where 1 is the maximum; inactive = score below 0.9.

This experiment is described as follows: APR_HepG2_MitoticArrest_1hr: Apredica 1-hour HepG2 Assay for Mitotic Arrest (AID 2282672). Particulars: high-content imaging, actives raise or lower the signal. The method, then: APR_HepG2_1hr is a cell-based, multiplexed-readout assay that uses HepG2, a human liver cell line, with measurements taken at 1 hour after chemical dosing in a 384-well plate.APR_HepG2_MitoticArrest_1hr is one of 10 assay component(s) measured or calculated from the APR_HepG2_1hr assay. It is designed to make measurements of cell phenotype, a form of morphology reporter, as detected with fluorescence intensity signals by HCS Fluorescent Imaging technology.Data from the assay component APR_HepG2_MitoticArrest_1hr was analyzed into 1 assay endpoint. This assay endpoint, APR_HepG2_MitoticArrest_1hr, was analyzed with bidirectional fitting relative to DMSO as the negative control and baseline of activity. Using a type of morphology reporter, measures of protein for gain or loss-of-signal activity can be used to understand the signaling at the pathway-level as they relate to the gene . Furthermore, this assay endpoint can be referred to as a primary readout, because this assay has produced multiple assay endpoints where this one serves a signaling function. To generalize the intended target to other relatable targets, this assay endpoint is annotated to the cell cycle intended target family, where the subfamily is arrest.
Cells were treated with dimethyl sulfoxide (DMSO) as a solvent control at a final concentration of 0.5% v/v or with compounds in DMSO with a resulting final DMSO concentration of 0.5% v/v. Compound treatment was done at concentrations of 0.39, 0.78, 1.56, 3.12, 6.24, 12.5, 25, 50, 100, and 200 uM in duplicate on each plate. Cells were treated with compounds for 1, 24, or 72 hr. Carbonyl […] m-chloro-phenylhydrazone (CCCP) and taxol were used as positive controls for mitochondrial function and cytoskeletal stability, respectively; DMSO served as the negative control for this experiment. Cells were fixed by the direct addition of 50 uL formaldehyde in Hank's Balanced Salt Solution (HBSS) to a final concentration of 3.7%. After incubation in the fixation medium for 30 min at room temperature (293-298 K), cells were rinsed twice with HBSS and treated with cell permeabilization buffer (16 uL of 0.5% Triton X-100) for 10 min at room temperature (293-298 K) before labeling. For mitochondrial membrane potential and mitochondrial measurements, pre-fixed cells were incubated with 50 uL of MitoTracker Red CMXRos (Invitrogen) at a concentration of 250 nM for 30 min before fixation. In the remaining cases, post-fixed cells were labeled by incubation with a multiplexed mixture of primary antibodies in HBSS for 60 min at room temperature (293-298 K) to detect immunoreactivity of c-Jun (1:500), phospho-histone H3 (1:100), phospho-histone H2A.x (1:200), p53 (1:400), alpha-tubulin (1:200) and Hoechst 33342 (2 ug/mL). Cells were labeled for multiplexed imaging on two separate plates: a) Hoechst 33342, MitoTracker Red, phospho-histone H3, and alpha-tubulin, and b) Hoechst 33342, phospho-histone H2A.x, and c-Jun. A final rinse with HBSS (50 uL) was performed before analysis. The primary and secondary antibodies for the proteins were phospho-histone H3 (rabbit anti-phospho-histone H3 and FITC-donkey anti-rabbit IgG), phospho-histone H2A.x (mouse anti-phospho-histone H2A.x and FITC-donkey anti-mouse IgG), c-Jun (rabbit anti-phospho-c-Jun and Cy3-donkey anti-rabbit IgG), p53 (sheep anti-p53 and Cy5-donkey anti-sheep IgG), alpha-tubulin (mouse anti-alpha-tubulin and Cy5-donkey anti-mouse IgG). These antibodies are available as the CellCiphr HepG2 assay kit (Millipore).Digital images of each well were captured using a Cellomics ArrayScan VTI (Thermo Scientific Cellomics) (0.8 NA objective, 0.63x optical coupler, and XF-93 filter set) at 20x magnification. The images were acquired using the autofocus feature of the ArrayScan instrument, which entails the following steps. First, the camera focuses on channel 1 (Hoechst 33342), where nuclei are identified. Second, a Z offset of 1 um is used for capturing mitochondria (MitoTracker Red). […]
Consider `S=C([S-])NCCNC(=S)[S-].[Mn+2]`, for which the compound was called inactive. For `c1ccc(Nc2ccccc2)cc1`, the compound was classed as inactive. The entry for `CCC(C)OC(=O)N1CCCCC1CCO` (stereo not given) is “inactive”; for `CCCCOC(=O)C(C)Oc1ccc(Oc2ccc(C(F)(F)F)cn2)cc1` (stereo not given) it is “inactive”; for `COC(=O)c1cccc(C)c1S(=O)(=O)NC(=O)Nc1nc(OCC(F)(F)F)nc(N(C)C)n1` it is “inactive”. The entry for `CCOC(=O)COc1cc(-n2ncc(C(F)(F)F)c(C)c2=O)c(F)cc1Cl` is “inactive”; for `COC(=O)c1ccccc1S(=O)(=O)NC(=O)Nc1nc(OC(F)F)cc(OC(F)F)n1` it is “inactive”. The entry for `Cc1nn(C)c(Oc2ccccc2)c1C=NOCc1ccc(C(=O)OC(C)(C)C)cc1` is “inactive”. Consider `O=C(Nc1ccc([N+](=O)[O-])cc1Cl)c1cc(Cl)ccc1O`, for which the compound was called inactive. For the compound `CCOC(=O)NCCOc1ccc(Oc2ccccc2)cc1`, the result was inactive. The entry for `CC1(C)C(C=C(Cl)Cl)C1C(=O)OCc1cccc(Oc2ccccc2)c1` (stereo not given) is “inactive”; for `CCOC(=O)[C@H](C)Oc1ccc(Oc2nc3ccc(Cl)cc3o2)cc1` it is “inactive”; for `C#CCOC(=O)[C@@H](C)Oc1ccc(Oc2ncc(Cl)cc2F)cc1` it is “inactive”.

As to `CCCCCCC(C)OC(=O)COc1nc(F)c(Cl)c(N)c1Cl` (stereo not given), the outcome was inactive. The entry for `CC(C)(c1ccc(O)cc1)c1ccc(O)cc1` is “inactive”; for `CCOC(=O)C(C)Oc1ccc(Oc2cnc3cc(Cl)ccc3n2)cc1` (stereo not given) it is “inactive”.

As for `CCCN(CCC)c1c([N+](=O)[O-])cc(C(F)(F)F)c(N)c1[N+](=O)[O-]`, the result was inactive. The entry for `CCCOC(=O)NCCCN(C)C` is “inactive”. `CCOC(=O)C(C)Oc1ccc(Oc2nc3ccc(Cl)cc3o2)cc1` (stereo not given): the compound was classed as inactive. The entry for `CCCCOCCOCCOCc1cc2c(cc1CCC)OCO2` is “inactive”.

On to `COC(=O)c1ccc(CNS(C)(=O)=O)cc1S(=O)(=O)NC(=O)Nc1nc(OC)cc(OC)n1`, for which the call was inactive. The entry for `Oc1ccc(C(c2ccc(O)cc2)C(Cl)(Cl)Cl)cc1` is “inactive”; for `CCCCOC(=O)[C@@H](C)Oc1ccc(Oc2ccc(C(F)(F)F)cn2)cc1` it is “inactive”; for `COC(=O)c1ccccc1C(=O)O` it is “inactive”. Take `CN(C)C(=O)Nc1ccc(Cl)c(Cl)c1`: the result was inactive.

In the case of `O=C(O)C1(C(=O)Nc2ccc(Cl)cc2Cl)CC1`, the call was inactive. Take `CCCCCOC(=O)COc1cc(N2C(=O)C3=C(CCCC3)C2=O)c(F)cc1Cl`: the result was inactive.

Turning to `CCNc1nc(N)nc(Cl)n1`, the result was inactive. The entry for `COc1c(Cl)ccc(Cl)c1C(=O)O` is “inactive”.

On to `COC(=O)CSc1cc(N=c2sc(=O)n3n2CCCC3)c(F)cc1Cl`, for which the result was inactive.

Consider `CCSC(=O)N(CC(C)C)CC(C)C`, for which the outcome was inactive. The entry for `c1ccc2[nH]c(-c3cscn3)nc2c1` is “inactive”.

With `N#CSCSc1nc2ccccc2s1`, the call was inactive. The entry for `CCN(Cc1c(F)cccc1Cl)c1c([N+](=O)[O-])cc(C(F)(F)F)cc1[N+](=O)[O-]` is “inactive”; for `COc1nc(C)nc(NC(=O)NS(=O)(=O)c2ccccc2OCCCl)n1` it is “inactive”; for `OB(O)O` it is “inactive”. For the compound `CCN(CC)C(=O)c1cccc(C)c1`, the call was inactive. The entry for `COC(=O)c1ccc(I)cc1S(=O)(=O)NC(=O)Nc1nc(C)nc(OC)n1` is “inactive”; for `S=C(S)NCCNC(=S)S.[Mn+2].[S-]C([S-])=NCCN=C([S-])[S-].[Zn+2]` it is “inactive”; for `CCCCC(CC)COC(=O)c1ccccc1C(=O)O` (stereo not given) it is “inactive”.

The values above are taken from PubChem BioAssay (EPA / NIEHS).
